Of roughly 8,800 targets only a part is listed; those with a hit were picked by preference. About 0.5% of all pairs of compound and target were hits.
Legend:
Test in all cases: log2 fold change, soluble protein after heating vs DMSO (PISA); higher = thermal stabilisation; K562 lysate, 10 uM; active = over 0.2 and 3.5 SD of the protein, either way, in both replicates (recomputed)
ibrutinib = compound: C=CC(=O)N1CCC[C@@H](n2nc(-c3ccc(Oc4ccccc4)cc3)c3c(N)ncnc32)C1 [ibrutinib]
Procedure, shortened: (§1)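 Thermal stability, expressed as log-two fold change relative to solvent controls, is given from duplicates. Crude K562 extract in PBS pH 7.4 with 1 mM MgCl2, at 1 mg/mL protein, was treated with 10 μM compound for 30 min and heated in aliquots for 3 min across 48°C-58°C. After pooling, adjustment to 0.5% NP-40 at 4°C and centrifugation at 21,000xg for 90 min, supernatant protein was measured by TMTpro 16plex LC-MS/MS with channel sums equalised.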

[1] = compound: CC(=O)c1cnc2ccc(-c3cc(Cl)c(O)c(Cl)c3)nc2c1N[C@H]1CC[C@H](CN(C)C)CC1
Procedure, shortened: as §1

ralimetinib = compound: CC(C)(C)Cn1c(N)nc2ccc(-c3[nH]c(C(C)(C)C)nc3-c3ccc(F)cc3)nc21 [ralimetinib]
Procedure, shortened: as §1

[2] = compound: CC(C)(O)CC(=O)NCCn1ccc2ncnc(Nc3ccc(Oc4cccc(C(F)(F)F)c4)c(Cl)c3)c21
Procedure, shortened: as §1

[3] = compound: CC(C)C1=C2N=C(C=C(N2N=C1)NCC3=CC=CC=C3)NCCCCCCN
Procedure, shortened: as §1

[4] = compound: CC1=C(C(CC(=O)N1)C2=CC=C(C=C2)C(F)(F)F)C(=O)NC3=C(C=C4C(=C3)C=NN4)F
Procedure, shortened: as §1

[5] = compound: CC1=C(C2=C(C=C1)C(=O)C3=CC=CC=C3N2CCCN)C
Procedure, shortened: as §1

[6] = compound: CC1=C(C=C(C=C1)NC(=O)C2=CC(=CC=C2)C(C)(C)C#N)NC3=CC4=C(C=C3)N=CN(C4=O)C
Procedure, shortened: as §1

[7] = compound: CC1=C(C=C(C=C1)NC(=O)C2=CC(=CC=C2)N(C)C)NC(=O)C3=CC=C(C=C3)O
Procedure, shortened: as §1

[8] = compound: CC1=CC=C(C=C1)SC2=C3C=C(SC3=CN=C2)C(=O)N
Procedure, shortened: as §1

Measured: log2 fold change

XPO6 (UniProt Q96QU8)
inactive: ibrutinib -0.013 | [1] 0.018 | ralimetinib 0.006 | [2] -0.006 | [3] -0.033 | [4] -0.003 | [5] -0.024 | [6] 0.028 | [7] 0.062 | [8] -0.006

ZFYVE19 (UniProt Q96K21)
UniProt Q96K21, sequence (Q96K21 whole entry, looked up): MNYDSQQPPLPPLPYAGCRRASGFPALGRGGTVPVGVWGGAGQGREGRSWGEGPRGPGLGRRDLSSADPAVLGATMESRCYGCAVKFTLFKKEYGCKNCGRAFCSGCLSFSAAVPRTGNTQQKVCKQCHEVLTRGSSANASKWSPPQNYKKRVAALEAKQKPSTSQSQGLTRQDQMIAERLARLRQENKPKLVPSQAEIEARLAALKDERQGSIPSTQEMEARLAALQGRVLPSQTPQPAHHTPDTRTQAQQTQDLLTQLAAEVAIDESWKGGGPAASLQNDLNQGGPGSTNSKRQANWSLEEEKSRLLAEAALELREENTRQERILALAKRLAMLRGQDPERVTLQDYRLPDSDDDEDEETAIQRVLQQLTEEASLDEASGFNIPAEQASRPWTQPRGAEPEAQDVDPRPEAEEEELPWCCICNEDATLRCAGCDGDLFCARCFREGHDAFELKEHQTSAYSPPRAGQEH
inactive: ibrutinib -0.051 | [1] -0.031 | ralimetinib -0.004 | [2] 0.009 | [3] -0.015 | [4] -0.028 | [5] -0.067 | [6] -0.037 | [7] -0.013 | [8] -0.042

UTP18 (UniProt Q9Y5J1)
inactive: ibrutinib 0.125 | [1] -0.031 | ralimetinib 0.002 | [2] -0.017 | [3] 0.033 | [4] 0.057 | [5] -0.085 | [6] -0.017 | [7] 0.028 | [8] 0.023

ZC2HC1A (UniProt Q96GY0)
UniProt Q96GY0, sequence (Q96GY0 whole entry, looked up): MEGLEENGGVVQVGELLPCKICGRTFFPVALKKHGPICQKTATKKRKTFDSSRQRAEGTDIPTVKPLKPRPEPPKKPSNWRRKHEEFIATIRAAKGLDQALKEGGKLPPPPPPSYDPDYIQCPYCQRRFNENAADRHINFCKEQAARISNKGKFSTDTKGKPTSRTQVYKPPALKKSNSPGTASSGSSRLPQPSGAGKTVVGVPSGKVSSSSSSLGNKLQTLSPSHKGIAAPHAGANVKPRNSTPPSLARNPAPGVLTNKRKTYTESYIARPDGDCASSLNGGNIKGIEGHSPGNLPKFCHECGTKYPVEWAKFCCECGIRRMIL
inactive: ibrutinib -0.029 | [1] -0.006 | ralimetinib 0.037 | [2] -0.056 | [3] -0.038 | [4] -0.016 | [5] -0.076 | [6] 0.045 | [7] -0.003 | [8] 0.006

USP9X (UniProt Q93008)
inactive: ibrutinib -0.003 | [1] 0.001 | ralimetinib 0.025 | [2] -0.024 | [3] -0.032 | [4] -0.008 | [5] 0.009 | [6] -0.021 | [7] 0.043 | [8] 0.011

ZMAT2 (UniProt Q96NC0)
inactive: ibrutinib 0.009 | [1] -0.016 | ralimetinib -0.011 | [2] 0.013 | [3] 0.035 | [4] -0.004 | [5] -0.021 | [6] 0.032 | [7] -0.028 | [8] -0.022

WDR62 isoform 4 (UniProt O43379)
inactive: ibrutinib -0.023 | [1] 0.027 | ralimetinib 0.013 | [2] -0.051 | [3] -0.007 | [4] 0.033 | [5] -0.016 | [6] 0.023 | [7] -0.002 | [8] -0.029

ZHX1 (UniProt Q9UKY1)
UniProt Q9UKY1, sequence (Q9UKY1 whole entry, looked up): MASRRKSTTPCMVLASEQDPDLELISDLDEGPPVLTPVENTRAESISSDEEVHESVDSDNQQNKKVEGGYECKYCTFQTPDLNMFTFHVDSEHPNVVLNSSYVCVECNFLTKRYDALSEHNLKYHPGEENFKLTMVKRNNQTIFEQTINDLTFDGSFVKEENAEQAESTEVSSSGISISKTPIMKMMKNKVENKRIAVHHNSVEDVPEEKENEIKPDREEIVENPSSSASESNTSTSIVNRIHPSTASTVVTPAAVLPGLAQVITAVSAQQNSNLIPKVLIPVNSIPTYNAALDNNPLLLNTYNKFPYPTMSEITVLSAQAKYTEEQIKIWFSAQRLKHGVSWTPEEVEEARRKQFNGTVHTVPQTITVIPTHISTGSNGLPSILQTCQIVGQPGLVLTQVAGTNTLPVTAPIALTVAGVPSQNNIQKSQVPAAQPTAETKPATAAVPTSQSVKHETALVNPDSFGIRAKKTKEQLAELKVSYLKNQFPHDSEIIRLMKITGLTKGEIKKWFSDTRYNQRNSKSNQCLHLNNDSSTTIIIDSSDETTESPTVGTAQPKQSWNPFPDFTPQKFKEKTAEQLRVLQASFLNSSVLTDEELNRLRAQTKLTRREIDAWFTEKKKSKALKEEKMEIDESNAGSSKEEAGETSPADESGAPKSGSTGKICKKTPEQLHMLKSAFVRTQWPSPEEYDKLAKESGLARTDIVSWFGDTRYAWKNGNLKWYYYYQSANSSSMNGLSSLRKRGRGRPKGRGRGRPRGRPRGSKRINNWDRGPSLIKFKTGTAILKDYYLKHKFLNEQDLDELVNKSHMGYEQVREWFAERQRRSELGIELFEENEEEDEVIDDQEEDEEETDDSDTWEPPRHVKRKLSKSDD
inactive: ibrutinib -0.026 | [1] 0.015 | ralimetinib -0.007 | [2] 0.034 | [3] 0.127 | [4] 0.109 | [5] -0.144 | [6] -0.053 | [7] 0.024 | [8] -0.013

VPS28 (UniProt Q9UK41)
inactive: ibrutinib 0.109 | [1] -0.02 | ralimetinib 0.009 | [2] 0.046 | [3] -0.004 | [4] -0.005 | [5] 0.019 | [6] -0.092 | [7] 0.028 | [8] 0.019

YEATS4 (UniProt O95619)
inactive: ibrutinib 0.02 | [1] 0.016 | ralimetinib 0.003 | [2] 0.009 | [3] 0.001 | [4] 0.01 | [5] -0.004 | [6] 0.041 | [7] -0.035 | [8] -0.039

ZZEF1 (UniProt O43149)
inactive: ibrutinib 0.018 | [1] -0.009 | ralimetinib -0.002 | [2] -0.057 | [3] -0.014 | [4] -0.005 | [5] -0.063 | [6] 0.023 | [7] 0.009 | [8] -0.005

VAV1 (UniProt P15498)
UniProt P15498, sequence (P15498 whole entry, looked up): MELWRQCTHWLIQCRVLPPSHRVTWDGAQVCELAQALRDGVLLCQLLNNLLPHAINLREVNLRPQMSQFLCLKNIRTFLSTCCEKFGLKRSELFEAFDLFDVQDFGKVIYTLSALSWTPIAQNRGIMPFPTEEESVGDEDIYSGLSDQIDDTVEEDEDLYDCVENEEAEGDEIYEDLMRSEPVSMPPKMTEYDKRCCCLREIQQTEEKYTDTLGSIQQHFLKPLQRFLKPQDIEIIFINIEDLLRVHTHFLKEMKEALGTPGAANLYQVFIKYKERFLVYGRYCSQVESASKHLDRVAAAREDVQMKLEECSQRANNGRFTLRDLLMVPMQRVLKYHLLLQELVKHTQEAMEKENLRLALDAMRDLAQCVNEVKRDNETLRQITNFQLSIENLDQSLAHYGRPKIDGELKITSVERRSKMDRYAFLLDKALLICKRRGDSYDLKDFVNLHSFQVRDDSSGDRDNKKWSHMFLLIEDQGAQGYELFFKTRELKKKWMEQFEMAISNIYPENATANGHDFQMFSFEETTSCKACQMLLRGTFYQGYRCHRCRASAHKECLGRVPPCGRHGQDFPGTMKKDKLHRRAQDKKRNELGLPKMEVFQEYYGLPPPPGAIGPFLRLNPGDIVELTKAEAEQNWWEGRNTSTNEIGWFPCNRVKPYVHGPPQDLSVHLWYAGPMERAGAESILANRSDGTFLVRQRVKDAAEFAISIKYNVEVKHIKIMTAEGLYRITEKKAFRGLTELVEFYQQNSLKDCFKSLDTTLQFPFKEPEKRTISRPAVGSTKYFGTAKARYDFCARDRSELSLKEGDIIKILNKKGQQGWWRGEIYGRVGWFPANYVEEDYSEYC
inactive: ibrutinib -0.057 | [1] 0.054 | ralimetinib 0.083 | [2] -0.042 | [3] 0.009 | [4] -0.004 | [5] -0.034 | [6] -0.078 | [7] 0.046 | [8] 0.082

WDR7 (UniProt Q9Y4E6)
inactive: ibrutinib 0.067 | [1] 0.04 | ralimetinib 0.063 | [2] -0.075 | [3] -0.03 | [4] -0.005 | [5] -0.013 | [6] 0.037 | [7] -0.06 | [8] -0.013

VPS54 (UniProt Q9P1Q0)
inactive: ibrutinib 0.048 | [1] -0.059 | ralimetinib -0.122 | [2] -0.267 | [3] -0.004 | [4] 0.038 | [5] 0.04 | [6] 0.144 | [7] 0.066 | [8] -0.037

WDR3 (UniProt Q9UNX4)
inactive: ibrutinib 0 | [1] 0.014 | ralimetinib 0.021 | [2] 0.025 | [3] -0.033 | [4] 0.015 | [5] -0.032 | [6] -0.021 | [7] -0.001 | [8] 0.03

USP3 (UniProt Q9Y6I4)
inactive: ibrutinib 0.01 | [1] 0.048 | ralimetinib 0.042 | [2] -0.027 | [3] 0.014 | [4] 0.024 | [5] 0.011 | [6] -0.014 | [7] 0.016 | [8] -0.025

WIPI2 isoform 6 (UniProt Q9Y4P8)
inactive: ibrutinib -0.021

WDR91 (UniProt A4D1P6)
UniProt A4D1P6, sequence (A4D1P6 whole entry, looked up): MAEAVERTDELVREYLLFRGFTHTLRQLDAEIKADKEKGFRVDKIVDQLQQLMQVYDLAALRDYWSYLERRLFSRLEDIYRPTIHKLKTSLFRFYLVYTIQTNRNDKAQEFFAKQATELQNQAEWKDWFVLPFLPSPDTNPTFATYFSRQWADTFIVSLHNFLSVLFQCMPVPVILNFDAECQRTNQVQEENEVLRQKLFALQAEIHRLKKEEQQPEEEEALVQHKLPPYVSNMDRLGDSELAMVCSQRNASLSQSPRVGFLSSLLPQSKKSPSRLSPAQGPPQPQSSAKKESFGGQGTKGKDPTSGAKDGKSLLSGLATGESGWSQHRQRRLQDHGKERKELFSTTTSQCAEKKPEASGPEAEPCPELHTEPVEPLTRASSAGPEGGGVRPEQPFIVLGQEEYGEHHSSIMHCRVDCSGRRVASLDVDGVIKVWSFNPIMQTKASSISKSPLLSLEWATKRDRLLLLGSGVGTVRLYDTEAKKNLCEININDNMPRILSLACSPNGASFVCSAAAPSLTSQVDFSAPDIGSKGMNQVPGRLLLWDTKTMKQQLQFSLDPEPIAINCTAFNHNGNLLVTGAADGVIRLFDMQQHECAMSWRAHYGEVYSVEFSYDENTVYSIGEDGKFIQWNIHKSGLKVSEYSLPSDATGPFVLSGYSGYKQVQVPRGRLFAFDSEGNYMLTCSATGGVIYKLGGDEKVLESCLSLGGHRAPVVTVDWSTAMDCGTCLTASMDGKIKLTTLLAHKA
inactive: ibrutinib 0.05 | [1] 0.011 | ralimetinib 0.026 | [2] -0.002 | [3] -0.026 | [4] -0.013 | [5] -0.009 | [6] -0.046 | [7] 0.043 | [8] 0.002

XPO1 (UniProt O14980)
UniProt O14980, sequence (O14980 whole entry, looked up): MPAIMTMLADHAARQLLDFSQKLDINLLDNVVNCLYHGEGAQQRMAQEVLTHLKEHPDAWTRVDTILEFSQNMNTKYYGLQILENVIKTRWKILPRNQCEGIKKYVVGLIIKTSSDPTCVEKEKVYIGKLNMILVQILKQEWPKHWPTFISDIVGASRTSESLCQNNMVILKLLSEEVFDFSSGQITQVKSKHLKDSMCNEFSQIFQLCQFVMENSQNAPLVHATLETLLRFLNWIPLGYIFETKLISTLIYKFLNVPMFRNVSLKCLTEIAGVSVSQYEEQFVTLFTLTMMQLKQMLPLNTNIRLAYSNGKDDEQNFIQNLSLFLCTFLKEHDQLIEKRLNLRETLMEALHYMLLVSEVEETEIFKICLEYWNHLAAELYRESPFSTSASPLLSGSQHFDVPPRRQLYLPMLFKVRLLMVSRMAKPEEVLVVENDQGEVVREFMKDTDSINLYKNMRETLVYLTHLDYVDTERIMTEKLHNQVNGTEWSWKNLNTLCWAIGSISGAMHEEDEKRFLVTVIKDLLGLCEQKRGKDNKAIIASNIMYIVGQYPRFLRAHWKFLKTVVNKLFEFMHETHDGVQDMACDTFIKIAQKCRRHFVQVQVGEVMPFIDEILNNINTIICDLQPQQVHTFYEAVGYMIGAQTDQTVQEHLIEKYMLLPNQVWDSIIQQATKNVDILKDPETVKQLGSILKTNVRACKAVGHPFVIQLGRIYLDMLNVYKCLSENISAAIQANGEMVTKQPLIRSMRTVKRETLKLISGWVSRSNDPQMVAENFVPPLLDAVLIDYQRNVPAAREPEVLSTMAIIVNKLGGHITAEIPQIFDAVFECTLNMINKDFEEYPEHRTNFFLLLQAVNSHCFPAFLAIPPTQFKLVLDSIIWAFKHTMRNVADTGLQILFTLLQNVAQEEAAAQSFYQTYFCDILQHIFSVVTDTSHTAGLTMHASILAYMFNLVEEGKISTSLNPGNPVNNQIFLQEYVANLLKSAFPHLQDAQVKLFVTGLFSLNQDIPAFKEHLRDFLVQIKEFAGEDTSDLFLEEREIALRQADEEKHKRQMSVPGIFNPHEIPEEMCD
inactive: ibrutinib -0.01 | [1] 0.008 | ralimetinib 0.029 | [2] -0.037 | [3] -0.01 | [4] -0.007 | [5] 0.035 | [6] -0.004 | [7] 0.02 | [8] 0.019

WEE1 (UniProt P30291)
inactive: ibrutinib -0.028 | [1] 0.139 | ralimetinib -0.017 | [2] -0.062 | [3] -0.031 | [4] -0.032 | [5] -0.012 | [6] 0.023 | [7] -0.105 | [8] -0.038

VPS35L (UniProt Q7Z3J2)
inactive: ibrutinib 0.011 | [1] 0.023 | ralimetinib -0.003 | [2] -0.032 | [3] 0.003 | [4] 0.007 | [5] 0.018 | [6] -0.021 | [7] 0.009 | [8] -0.005

USP48 isoform 8 (UniProt Q86UV5)
inactive: ibrutinib -0.02 | [1] -0.014 | ralimetinib 0.004 | [2] 0 | [3] -0.005 | [4] 0.007 | [5] -0.005 | [6] 0.001 | [7] 0 | [8] -0.01

USP16 (UniProt Q9Y5T5)
inactive: ibrutinib -0.027 | [1] -0.035 | ralimetinib -0.001 | [2] 0.011 | [3] 0.017 | [4] 0 | [5] -0.06 | [6] -0.027 | [7] -0.012 | [8] 0.019

USP8 (UniProt P40818)
inactive: ibrutinib 0.048 | [1] -0.009 | ralimetinib 0 | [2] -0.014 | [3] 0.015 | [4] 0.004 | [5] -0.007 | [6] -0.001 | [7] 0.018 | [8] 0.009

WIPI2 (UniProt Q9Y4P8)
inactive: ibrutinib 0.047 | [1] 0.019 | ralimetinib 0.026 | [2] 0.018 | [3] 0.022 | [4] 0.042 | [5] -0.018 | [6] 0.006 | [7] -0.013 | [8] -0.003

WIPI1 (UniProt Q5MNZ9)
inactive: ibrutinib 0.098 | [1] -0.062 | ralimetinib 0.002 | [2] 0.019 | [3] -0.008 | [4] 0.1 | [5] -0.023 | [6] -0.005 | [7] -0.009 | [8] -0.033

WDCP (UniProt Q9H6R7)
UniProt Q9H6R7, sequence (Q9H6R7 whole entry, looked up): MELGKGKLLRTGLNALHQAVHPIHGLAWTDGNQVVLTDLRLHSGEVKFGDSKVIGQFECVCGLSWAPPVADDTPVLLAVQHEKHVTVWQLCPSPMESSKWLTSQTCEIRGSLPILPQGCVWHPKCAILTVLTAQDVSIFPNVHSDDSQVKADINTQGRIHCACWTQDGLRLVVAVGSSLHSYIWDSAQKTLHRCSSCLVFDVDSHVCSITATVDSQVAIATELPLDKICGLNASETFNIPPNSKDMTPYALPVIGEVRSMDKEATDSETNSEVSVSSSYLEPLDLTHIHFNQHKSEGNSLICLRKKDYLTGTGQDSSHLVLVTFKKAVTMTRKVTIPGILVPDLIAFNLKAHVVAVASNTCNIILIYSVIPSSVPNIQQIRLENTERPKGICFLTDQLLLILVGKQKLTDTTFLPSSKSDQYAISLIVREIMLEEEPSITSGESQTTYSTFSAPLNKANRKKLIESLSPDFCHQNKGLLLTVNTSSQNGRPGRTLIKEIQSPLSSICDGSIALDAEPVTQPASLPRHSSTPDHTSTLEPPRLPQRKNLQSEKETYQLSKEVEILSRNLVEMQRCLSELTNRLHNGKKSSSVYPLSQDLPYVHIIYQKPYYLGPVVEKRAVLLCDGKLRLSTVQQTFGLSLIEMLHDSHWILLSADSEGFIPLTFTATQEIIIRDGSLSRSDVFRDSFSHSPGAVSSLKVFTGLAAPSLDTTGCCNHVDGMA
inactive: ibrutinib 0.021 | [1] 0.021 | ralimetinib -0.006 | [2] -0.045 | [3] -0.027 | [4] -0.023 | [5] -0.041 | [6] 0 | [7] 0.01 | [8] 0.049

WDR24 (UniProt Q96S15)
inactive: ibrutinib -0.044 | [1] -0.016 | ralimetinib 0.025 | [2] -0.022 | [3] 0.041 | [4] 0.055 | [5] -0.011 | [6] 0.033 | [7] -0.034 | [8] 0.021

VRK1 (UniProt Q99986)
inactive: ibrutinib 0.008 | [1] 0.035 | ralimetinib 0.122 | [2] 0.005 | [3] -0.008 | [4] -0.013 | [5] 0.007 | [6] -0.015 | [7] 0.018 | [8] 0.003

VPS18 (UniProt Q9P253)
inactive: ibrutinib -0.007 | [1] -0.026 | ralimetinib 0.038 | [2] -0.065 | [3] -0.022 | [4] 0.004 | [5] -0.046 | [6] -0.004 | [7] -0.041 | [8] 0.009

From the supplement of paper PMC10849652
